Only some compounds are listed: those with a hit (about 1.8% of all), similar ones and a draw of the others.
GSTO1 counter: inhibitors of recombinant GSTO1, primary screen, counter-screen for RBBP9 inhibitor project, biochemical, fluorescence polarization. activity-based probe fluorescence polarization. inhibition, % at 5.96 µM. 300,000 compounds, 1.1% hits;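 active means inhibition above the campaign mean inhibition plus 3 SD, cut at about 35% in these data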;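 further: 0% = GSTO1-1 with DMSO and 100% = wells lacking GSTO1-1 enzyme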
Fam108B counter: mouse Fam108B serine hydrolase inhibitors, primary screen, counter-screen for RBBP9 inhibitor project, biochemical, fluorescence polarization | AID 1947, 2009 | inhibition, % at 9.51 µM | recombinant Fam108B, FP-Rh probe fluorescence polarization | 300,000 compounds, 0.33% hits;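 active means inhibition above the screen mean inhibition plus 3 SD, computed separately per campaign, cut at about 18% in these data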;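 further: inhibitors lower polarization as less probe binds the enzyme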
PAD4 inh: human PAD4 inhibitors, primary screen, biochemical, fluorescence polarization, 1536-well format | recombinant PAD4, RCA probe fluorescence polarization | inhibition, % at 6.36 µM | 330,000 compounds, 0.41% hits | AID 485272, 2010;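 active means percent inhibition above a cutoff equal to the mean of all tested compounds plus 3 SD, cut at about 15% in these data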;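 further: 0% = PAD4 with RCA probe and DMSO and 100% = probe without PAD4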
LYPLA1 counter: LYPLA1 inhibitors, primary screen, counter-screen for PME1 inhibitor project, biochemical, fluorescence polarization, FP-Rh probe ABPP | inhibition, % at 5.9 µM | recombinant LYPLA1 | AID 2174, 2009 | 320,000 compounds, 0.16% hits | Acyl-protein thioesterase 1 (Homo sapiens), O75608;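 active means inhibition above the mean of all tested compounds plus 3 SD, set per campaign, cut at about 14% in these data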;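 further: inhibitors block serine hydrolase probe labeling of LYPLA1 so polarization falls; 0% = enzyme with DMSO and 100% = wells lacking LYPLA1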
Target sequence (O75608 whole entry, looked up): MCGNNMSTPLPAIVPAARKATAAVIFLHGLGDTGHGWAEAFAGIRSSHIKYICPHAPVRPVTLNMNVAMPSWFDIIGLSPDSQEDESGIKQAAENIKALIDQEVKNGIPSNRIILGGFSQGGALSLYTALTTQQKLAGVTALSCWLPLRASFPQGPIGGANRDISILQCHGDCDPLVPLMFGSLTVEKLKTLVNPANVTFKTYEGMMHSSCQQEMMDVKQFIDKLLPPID
LYPLA2 inh: LYPLA2 inhibitors, primary screen, counter-screen for PME1 inhibitor project, biochemical, fluorescence polarization, FP-Rh probe ABPP | Acyl-protein thioesterase 2 (Homo sapiens), O95372 | recombinant LYPLA2 | inhibition, % at 5.9 µM | 320,000 compounds, 0.38% hits | AID 2177, 2009;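 active means inhibition above the screen-wide mean plus 3 SD, limit set per campaign, cut at about 26% in these data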;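 further: 0% = LYPLA2 with DMSO and 100% = wells lacking LYPLA2 enzyme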
Target sequence (O95372 whole entry, looked up): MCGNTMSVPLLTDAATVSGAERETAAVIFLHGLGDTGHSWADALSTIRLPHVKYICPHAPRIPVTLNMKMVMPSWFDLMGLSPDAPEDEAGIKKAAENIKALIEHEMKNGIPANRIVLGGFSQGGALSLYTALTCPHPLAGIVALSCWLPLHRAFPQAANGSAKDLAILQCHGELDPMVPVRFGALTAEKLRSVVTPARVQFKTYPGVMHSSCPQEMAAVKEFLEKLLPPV
PME-1 primary: PME-1 inhibitors via competitive probe labeling, primary screen, biochemical, fluorescence polarization, FP-Rh probe, HTS; Protein phosphatase methylesterase 1 (Homo sapiens), Q9Y570; recombinant PME-1; inhibition, % at 5.9 µM; 320,000 compounds, 0.53% hits;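 active means inhibition above the campaign mean of all compounds plus 3 SD, cut at about 26% in these data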;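 further: competitive labeling of PME-1 active site by serine hydrolase directed probe; 0% = PME-1 with DMSO and 100% = wells lacking PME-1 enzyme; inhibitors block probe labeling so polarization falls and inhibition rises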
LYPLA2 confirm: LYPLA2 inhibitors, retest, confirmation, counter-screen for PME1 inhibitor project, biochemical, fluorescence polarization, FP-Rh probe ABPP | 1,100 compounds, 72% hits | inhibition, % at 5.9 µM | shares compounds with LYPLA2 inh | recombinant LYPLA2;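 active means mean inhibition across replicates above the hit cutoff set in the primary screen, cut at about 26% in these data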;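 further: blocked labeling of the enzyme by serine hydrolase FP-Rh probe lowers polarization; 0% = enzyme with DMSO and 100% = wells lacking LYPLA2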
LYPLA2 ABPP: LYPLA2 inhibitors in proteome, late-stage follow-up, gel-based competitive ABPP, fluorescence, assay provider. shares compounds with LYPLA2 inh. rhLYPLA2 in mouse brain proteome, gel ABPP FP-Rh. inhibition, % at 20 µM. 150 compounds, 30% hits. AID 652029, 2013;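 active means inhibition of LYPLA2 enzyme probe labeling above about 50%, limit read from the data; inactive means inhibition below that limit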;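 further: loss of FP-Rh probe labeling of the LYPLA2 gel band measured as band density; 0% = DMSO only control band and 100% = blank gel background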
Numbers without * were called inactive; . = no result shown.

SMILES	GSTO1 counter	Fam108B counter	PAD4 inh	LYPLA1 counter	LYPLA2 inh	PME-1 primary	LYPLA2 confirm	others
CCN(CC)c1ccc(S(=O)(=O)N2CCOCC2)cc1NC(=O)CN1C(=O)NC2(CCC(C)CC2)C1=O (stereo unspecified)	2	1	1	2	3	4	.
CCOC(=O)C1=CNS(=O)(=O)NC1c1ccc(C)cc1 (stereo unspecified)	.	.	-5	.	.	.	.
Cc1ccc(S(=O)(=O)c2nc(S(=O)(=O)c3ccc(C)cc3)c(N3CCN(CCO)CC3)s2)cc1	-12	1	-3	1	1	5	.
Cc1ccccc1NC(=O)c1nn(C)c2c1CS(=O)(=O)c1ccccc1-2	-2	1	4	1	40*	1	46*
COc1cccc(-c2ccc(NC(=O)C3CCCN(Cc4cnc(N(C)C)s4)C3)cc2)c1 (stereo unspecified)	8	0	0	-2	28*	-3	-1
CCN(CC)S(=O)(=O)c1ccc(C)c(NC(=O)COC(=O)CN2C(=O)NC(C)(C)C2=O)c1	2	0	0	0	6	3	.
CCC1OC23CCCCC2C(C#N)(C(=N)O3)C1(C#N)C#N (stereo unspecified)	6	0	8	9	13	10	.
CCN(CC)c1ccc(NC(=O)c2ccc3c(c2)OCO3)cc1	3	0	-1	0	7	4	.
NC(=O)CC(NC(=O)c1ccc(Br)cc1)c1ccc(N2CCN(c3ccccc3)CC2)c([N+](=O)[O-])c1 (stereo unspecified)	2	-2	5	-4	26*	-1	28*
CCCN(CCC)C(=O)c1ccc2c(c1)S(=O)(=O)c1ccccc1C2=O	-3	-1	4	5	31*	5	20
COc1ccccc1NC(=O)c1ccc(NC(=O)c2ccc(=O)[nH]c2)cc1	.	.	0	-2	-4	3	.
N#CCC(=O)Nc1ccc(C(=O)OCc2ccccc2Oc2ccccc2)cc1	-38	3	-3	7	26*	38*	-83
COc1ccc(-n2c(C)cc(C(=O)Cn3c(NCCO)nc4ccccc43)c2C)cc1	3	-3	-5	2	56*	-2	62*	LYPLA2 ABPP=29
COc1cccc(NC(=O)CN2C(=O)COc3ccc(S(=O)(=O)N4CCCCCC4)cc32)c1	4	0	-1	1	35*	-8	38*
CON=Cc1ccc(N2CCN(C(=O)c3cccc(C(F)(F)F)c3)CC2)c([N+](=O)[O-])c1	.	.	.	.	.	.	.	LYPLA2 ABPP=88*
CC(=O)c1ccc(NC(=O)C(C)O/N=C(\N)c2ccccc2)cc1 (stereo unspecified)	.	.	-1	.	.	.	.
COc1cc(C(=O)N2CCN(C(=O)c3cc(-c4ccc(Br)cc4)n[nH]3)CC2)cc(OC)c1OC	-1	-4	5	-3	28*	7	32*
O=C(c1cc(-c2ccc(F)cc2)no1)N1CCN(Cc2ccc3c(c2)OCO3)CC1	5	1	2	1	33*	0	35*
CCOc1ccc(C(=O)NC(=S)Nc2ccc(NC(=O)CC)cc2)cc1[N+](=O)[O-]	3	-6	0	-2	28*	-2	27*
CCN(CC(=O)Nc1ccc2c(c1)OCCO2)CC(=O)Nc1ccc(C)c(S(=O)(=O)N(C)C)c1	.	.	4	.	.	.	.
COc1ccc(C(=O)Cc2ccc3c(c2)OCO3)c(O)c1	-5	2	-2	-5	6	-8	.
O=C(c1cc2cc(F)ccc2[nH]1)N1CCC(Cc2ccccc2)CC1	5	-2	-2	-11	-5	-2	.
CN(CC(=O)Nc1cc(Cl)ccc1C#N)C1CCS(=O)(=O)C1 (stereo unspecified)	.	.	1	2	3	4	.
O=C(/C=C/c1ccco1)N1CCN(C/C=C/c2ccccc2)CC1	-1	-1	3	2	27*	3	24
CCCCCCC[N+](CC)(CC)CCCCc1ccc(Cl)cc1	0	4	-1	2	35*	-3	30*
SMILES	GSTO1 counter	Fam108B counter	PAD4 inh	LYPLA1 counter	LYPLA2 inh	PME-1 primary	LYPLA2 confirm	others
Cc1cc(C(C)(C)C)c(O)c(C(C)(C)C)c1	0	-1	0	-2	-5	0	.
Fc1ccc(Cn2c(SCc3ccc(F)c(F)c3)nnc2C(F)(F)F)cc1	3	3	0	1	5	1	.
c1ccc(C2=NNC(c3ccccn3)=NN2)nc1	12	-2	-4	-4	-1	-3	.
Cc1nc(C(=O)NC2CCOCC2)sc1C1(C)CC(c2cccc([N+](=O)[O-])c2)=NO1 (stereo unspecified)	1	-2	-2	-2	34*	-6	45*
CON=Cc1ccc(N2CCN(C(=O)c3ccc(Cl)cc3Cl)CC2)c([N+](=O)[O-])c1	.	.	.	.	.	.	.	LYPLA2 ABPP=29
O=S(=O)(c1ccc(-c2csc(Nc3ccc(Br)cc3)n2)cc1)N1CCCC1	0	9	0	8	53*	38*	-13
CC(C)CCn1c(=O)c2sccc2n2c(CCCC(=O)N3CCC(N4CCCCC4)CC3)nnc12	-1	-1	3	6	28*	7	3
O=C(O)c1ccc(S(=O)(=O)N(Cc2ccccc2)C2CCCCC2)cc1	-1	3	7	-1	4	-3	.
CCOC(=O)C1=C(C)c2ccccc2OC1(CC)C(=O)OCC (stereo unspecified)	.	.	-3	.	.	.	.
CCCCOc1ccc(CSc2nc(C)[nH]c2[N+](=O)[O-])cc1[N+](=O)[O-]	-39	3	9	11	50*	-1	54*	LYPLA2 ABPP=20
COc1ccc(OC)c(NC(=O)C2CCN(S(=O)(=O)c3cccs3)CC2)c1	2	2	-2	2	0	4	.
Cc1c(Cl)cccc1NC(=S)NNS(=O)(=O)c1ccc([N+](=O)[O-])cc1	3	3	-1	1	8	8	.

Assay outcomes (PubChem BioAssay)
